The nature of the assay: small-molecule binders of probe aInhba, primary screen, biochemical, small-molecule microarray, 635/667 nm fluorescence (AID 1148).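 Also: score merges 667nm spot fluorescence with signal-to-noise for antibody binding to printed compounds.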 The following applies: higher = more signal.
`CSCC[C@@H]1NC(=O)CC=C[C@@H](C)COC(=O)[C@H](C)COC1=O`: the composite z-score was -0.17.

Take `CO[C@H]1COC(=O)CCC[C@H](C)[C@@H](OC)COC(=O)CC=C[C@@H]1C`: the composite z-score is -0.128.

The molecule `CC(C)[C@@H](OCc1ccccc1)[C@H](C)C=NO[C@@H](C)c1cn([C@H](CO)Cc2ccccc2)nn1` displayed a composite z-score of -0.107.

Molecule `CCN1C(=O)[C@H]2[C@@H]3C(=CC[C@H]2C1=O)C(=O)[C@H]1O[C@H]1[C@H]3O` yielded a composite z-score of -0.183.

Turning to `CC(C)=CCCC(C)=CCON=C1C[C@@H](O)[C@@H](O)[C@@H]2[C@@H]3C(=O)N(C4CCCCC4)C(=O)[C@@H]3CC[C@H]12`, the composite z-score is -0.15.

With `C=CC[C@@H]1C=C[C@H](ON=C[C@@H](NS(=O)(=O)c2ccc(C)cc2)[C@H](C)C=CCC(=O)OC)[C@@H](CO)O1`, the composite z-score turned out to be 0.138.

As to `COC(=O)[C@H](C)NC(=O)CCC1CC(OC(=O)NCCc2ccc(F)cc2)CC2(CCCC(COC(=O)NCCOc3ccccc3)O2)O1` (some centres not stated), the composite z-score was -0.0059.

`CO[C@@H]1COC(=O)[C@H](COCc2ccccc2)NC(=O)CC=C[C@@H](C)[C@H](OC)COC(=O)[C@@H](C)NC(=O)CC=C[C@H]1C` came in with a composite z-score of -0.179.

In turn, `CC(CCC(=O)OC[C@H]1O[C@H](C#Cc2ccccc2)C=C[C@@H]1Oc1ccc(C)cc1)=NOC[C@@H](C)[C@H](OCc1ccccc1)C(C)C` returned a composite z-score of -0.128.

Turning to `COC(=O)[C@H](C)NC(=O)CC=C[C@@H](C)[C@@H]1C=C[C@H](O)[C@@H](CO)O1`, the composite z-score was -0.0918.

In the case of `C=CC[C@@H]1C=C[C@H](ON=C(C)CCN2CCCc3nc(C)c(C)cc32)[C@@H](CO)O1`, the composite z-score came to 0.528.

On to `O=C1C=C[C@@H](O)[C@@H]2[C@@H]3C(=O)N(Cc4ccccc4)C(=O)[C@@H]3CC[C@@H]12`, for which the composite z-score is -0.128.

(Values after PubChem BioAssay.)
